Several values for one entry are separate records, joined by “and”; a condition that tells them apart may be missing. Equal values may be shown once. Results filed as inconclusive are left out. Activity calls are given as the source filed them. Unless noted, calls come from the whole dose curve; as a rule, active = well fitted curve in the direction sought with a large enough effect in the repeat runs; inconclusive = weak or mixed curves; inactive = no such curve, though single readings can be large; an effect the other way counts as inactive or inconclusive.
What was measured:
[1] = target: Thyrotropin receptor (Homo sapiens) (UniProt P16473); assay: qHTS assay to identify small molecule agonists of the thyroid stimulating hormone receptor (TSHR) signaling pathway (AID 1224843; calls by dose curve; note: nearly all actives have a fitted effect of over 45% in size)
Method in brief: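 HEK293/TSHR, 800 cells/well; cpd 30 min RT; add cAMP-d2 + anti-cAMP-cryptate, 1 h RT; fluorescence read on plate reader. 15-pt titration, n=3.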

[2] = qHTS assay to identify small molecule agonists of the hypoxia (HIF-1) signaling pathway - cell viability counter screen (AID 1224844; calls by dose curve; note: nearly all actives have a fitted effect of over 50% in size)
Method in brief: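 Cytotoxicity was measured in parallel with the HRE-driven beta-lactamase readout: after 17 hrs of compound exposure at 37C, HRE-bla ME-180 cells received CellTiter-Glo and luminescence was recorded 30 min later.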

[3] = qHTS assay to identify small molecule agonists of H2AX (AID 1224845; active = well fitted activation curve with a large enough effect in the signal ratio in the repeat runs, not every such curve was filed as active; the % refers to the signal ratio)
Method in brief: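 Wild-type CHO-K1 cells, plated overnight, exposed 3hr at 37C to 15 concentrations (0.76% DMSO final). Lysed, then HTRF anti-pH2AX (S139) cryptate and anti-H2AX-d2 antibodies, 24 hr room temperature; 665/620 nm emission read.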

[4] = qHTS assay to identify small molecule agonists of the hypoxia (HIF-1) signaling pathway (AID 1224846; active = well fitted activation curve with a large enough effect in the signal ratio in the repeat runs, not every such curve was filed as active; the % refers to the signal ratio)
Method in brief: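 Compounds from the Tox21 10K library, dissolved in DMSO, are tested for induction of a hypoxia response element–controlled beta-lactamase reporter in ME-180 cells. Exposure lasts 17 hrs at 37C after a 5 hr settling period, followed by CCF4-AM FRET substrate.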

[5] = qHTS assay to identify small molecule agonists of H2AX - cell viability counter screen (AID 1224847; calls by dose curve; note: top concentration of the series differs between compounds; nearly all actives have a fitted effect of over 30% in size)
Method in brief: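 After overnight plating of 1000 CHO-K1 cells per well, a 15-concentration compound series was applied for 3 hr at 37C. Luminescence from CellTiter-Glo, read following 30 min at room temperature, reflected cell viability.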

[6] = qHTS RealTime-Glo MT Cell Viability Assay in HepG2 cells - 24 hour (AID 1224867); note: nearly all actives have a fitted effect of over 50% in size
Method in brief: (§1)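 Cells + NanoLuc/prosubstrate dispensed (600 cells/well) → 5 h at 37 C/5% CO2 → compounds in DMSO transferred → 40 h incubation at 37 C, luminescence read at 0, 8, 16, 24, 32, 40 h.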

[7] = qHTS RealTime-Glo MT Cell Viability Assay in HEK293 cells - 32 hour (AID 1224868); note: top concentration of the series differs between compounds; nearly all actives have a fitted effect of over 50% in size
Method in brief: (§2)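 Tox21 10K qHTS, HEK293, 600 cells/well, RealTime-Glo reagent co-dispensed with cells; 5 h preincubation, compound by pintool, 37 C, luminescence at 0–40 h.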

[8] = A CellTox Green Cytotoxicity Assay to monitor cytotoxicity in HEK293 cells - 0 hour (AID 1224869); note: nearly all actives have a fitted effect of over 50% in size
Method in brief: (§3)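 Cells (HEK293, 600/well) and dye reagent are dispensed together. After 5 h at 37 C, 23 nL compound is pinned in. Plates stay at 37 C for 40 h with fluorescence read at 0h, 8h, 16h, 24h, 32h and 40h.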

[9] = qHTS RealTime-Glo MT Cell Viability Assay in HepG2 cells - 40 hour (AID 1224870); note: nearly all actives have a fitted effect of over 50% in size
Method in brief: (§4)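 HepG2 cells (600/well) mixed with RealTime-Glo MT reagent, settled 5 h at 37 C/5% CO2 before compound addition. Nonlytic NanoLuc luminescence from viable-cell prosubstrate reduction read repeatedly during 40 h treatment at 37 C.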

[10] = A CellTox Green Cytotoxicity Assay to monitor cytotoxicity in HEK293 cells - 40 hour (AID 1224871); note: nearly all actives have a fitted effect of over 45% in size
Method in brief: as §3

[11] = qHTS RealTime-Glo MT Cell Viability Assay in HEK293 cells - 16 hour (AID 1224872)
Method in brief: as §2

[12] = qHTS RealTime-Glo MT Cell Viability Assay in HepG2 cells - 8 hour (AID 1224873); note: nearly all actives have a fitted effect of over 55% in size
Method in brief: as §4

[13] = qHTS RealTime-Glo MT Cell Viability Assay in HEK293 cells - 40 hour (AID 1224874); conditions: RealTime-Glo luminescence; max response: active compounds read low; note: nearly all actives have a fitted effect of over 50% in size
Method in brief: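 Real-time viability in HEK293: signal arises when living cells convert a prosubstrate for NanoLuc in the medium, so luminescence tracks viable cell number. Compound (23 nL, DMSO) added 5 h post-seeding; kinetic reads at 0–40 h, 37 C.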

[14] = A CellTox Green Cytotoxicity Assay to monitor cytotoxicity in HEK293 cells - 24 hour (AID 1224875); note: series mostly up to about 77 µM; nearly all actives have a fitted effect of over 45% in size
Method in brief: as §3

[15] = A CellTox Green Cytotoxicity Assay to monitor cytotoxicity in HepG2 cells - 16 hour (AID 1224876); note: nearly all actives have a fitted effect of over 45% in size
Method in brief: (§5)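 Cells and non-lytic dye reagent are dispensed together (600 HepG2 cells/well) and incubated 5 h before DMSO compound transfer. Kinetic fluorescence is then recorded in the same wells during 40 h at 37 C.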

[16] = qHTS RealTime-Glo MT Cell Viability Assay in HepG2 cells - 32 hour (AID 1224877); note: nearly all actives have a fitted effect of over 55% in size
Method in brief: as §1

[17] = A CellTox Green Cytotoxicity Assay to monitor cytotoxicity in HepG2 cells - 24 hour (AID 1224878); note: nearly all actives have a fitted effect of over 45% in size
Method in brief: as §5

[18] = A CellTox Green Cytotoxicity Assay to monitor cytotoxicity in HepG2 cells - 40 hour (AID 1224879); note: nearly all actives have a fitted effect of over 40% in size
Method in brief: as §5

[19] = qHTS assay to identify small molecule antagonists of the estrogen related receptor (ERR) signaling pathway from Tox21 library (AID 1224848); note: nearly all actives have a fitted effect of over 50% in size
Method in brief: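 Compounds dissolved in DMSO are pin-transferred onto ERR reporter cells (2,000 per well) that have settled for 6 h at 37 C. Plates then incubate 18 h at 37 C before ONE-Glo luciferase reagent and a luminescence read 30 min later.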

[20] = qHTS assay to identify small molecule agonists of the estrogen related receptor (ERR) signaling pathway from Tox21 library (AID 1224849; calls by dose curve; note: nearly all actives have a fitted effect of over 15% in size)
Method in brief: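 Cells carrying the ERR reporter were plated and allowed to settle for 6 h, exposed to library compounds for 18 h at 37 C, then lysed with ONE-Glo and luminescence measured.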
% is set by controls: 0 for no effect and ±100 for the full control effect.

Chain of Thyrotropin receptor (Homo sapiens) (P16473 whole entry, looked up): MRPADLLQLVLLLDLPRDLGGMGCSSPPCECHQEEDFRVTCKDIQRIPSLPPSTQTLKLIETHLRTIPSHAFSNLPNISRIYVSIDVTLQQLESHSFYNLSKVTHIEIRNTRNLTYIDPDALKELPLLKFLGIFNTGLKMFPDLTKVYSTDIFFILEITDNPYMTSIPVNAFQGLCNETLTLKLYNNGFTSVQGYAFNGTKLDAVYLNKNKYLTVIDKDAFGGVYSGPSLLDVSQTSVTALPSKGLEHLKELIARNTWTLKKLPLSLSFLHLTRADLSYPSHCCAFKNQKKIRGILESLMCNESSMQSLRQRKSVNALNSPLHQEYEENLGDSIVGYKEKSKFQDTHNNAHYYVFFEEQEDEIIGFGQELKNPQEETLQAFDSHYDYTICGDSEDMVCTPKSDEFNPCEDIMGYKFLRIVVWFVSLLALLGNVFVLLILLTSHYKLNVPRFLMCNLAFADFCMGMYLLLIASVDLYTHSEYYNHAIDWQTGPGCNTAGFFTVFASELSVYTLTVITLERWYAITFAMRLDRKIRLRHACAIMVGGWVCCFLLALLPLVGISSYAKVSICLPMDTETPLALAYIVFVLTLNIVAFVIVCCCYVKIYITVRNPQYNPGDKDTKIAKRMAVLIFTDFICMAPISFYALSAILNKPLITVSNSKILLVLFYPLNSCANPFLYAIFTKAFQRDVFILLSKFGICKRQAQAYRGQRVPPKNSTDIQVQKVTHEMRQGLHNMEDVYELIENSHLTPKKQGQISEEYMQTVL

CCCCCCO
inactive: outcome [1] | outcome [2] | outcome [3] | outcome [4] | outcome [5] | Potency [6] | Potency [7] | outcome [8] | outcome [9] | Potency [10] | Potency [11] | Potency [12] | max response [13] -0.525% and 0.519% | Potency [14] | outcome [15] | outcome [16] | Potency [17] | Potency [18]

CC(=O)CCC=C(C)C
inactive: outcome [1] | outcome [2] | outcome [3] | outcome [4] | outcome [5] | outcome [19] | outcome [20] | Potency [6] | Potency [7] | outcome [8] | outcome [9] | Potency [10] | Potency [11] | Potency [12] | max response [13] 10.6% and -4.31% | Potency [14] | outcome [15] | outcome [16] | Potency [17] | Potency [18]

CC(CCO)CC(C)(C)C (centres undefined)
inactive: outcome [1] | outcome [2] | outcome [3] | outcome [4] | outcome [5] | Potency [6] | Potency [7] | outcome [8] | outcome [9] | Potency [10] | Potency [11] | Potency [12] | max response [13] -6.13% and 0.884% | Potency [14] | outcome [15] | outcome [16] | Potency [17] | Potency [18]

CCO[Si](CCCN)(OCC)OCC
inactive: outcome [1] | outcome [2] | outcome [3] | outcome [4] | outcome [5] | outcome [19] | outcome [20] | Potency [6] | Potency [7] | outcome [8] | Potency [10] | Potency [11] | Potency [12] | max response [13] -7.12% and 0.455% | Potency [14] | outcome [15] | outcome [16] | Potency [17] | Potency [18]

OCc1cccc(Oc2ccccc2)c1
inactive: outcome [1] | outcome [2] | outcome [3] | outcome [4] | outcome [5] | Potency [6] | Potency [7] | outcome [8] | outcome [9] | Potency [10] | Potency [11] | Potency [12] | max response [13] -0.677% and -9.74% | Potency [14] | outcome [15] | outcome [16] | Potency [17] | Potency [18]

Nc1nc(N)nc(-c2ccccc2)n1
inactive: outcome [1] | outcome [2] | outcome [3] | outcome [4] | outcome [5] | Potency [6] | Potency [7] | outcome [8] | outcome [9] | Potency [10] | Potency [11] | Potency [12] | max response [13] -23.1% and 0.641% | Potency [14] | outcome [15] | outcome [16] | Potency [17] | Potency [18]

NCCN1CCNCC1
inactive: outcome [1] | outcome [2] | outcome [3] | outcome [4] | outcome [5] | Potency [6] | Potency [7] | outcome [8] | outcome [9] | Potency [10] | Potency [11] | Potency [12] | max response [13] 1.25% and -21.7% | Potency [14] | outcome [15] | outcome [16] | Potency [17] | Potency [18]

CC(=O)CC(C)(C)O
inactive: outcome [1] | outcome [2] | outcome [3] | outcome [4] | outcome [5] | outcome [19] | outcome [20] | Potency [6] | Potency [7] | outcome [8] | outcome [9] | Potency [10] | Potency [11] | Potency [12] | max response [13] 0.169% and 3.54% | Potency [14] | outcome [15] | outcome [16] | Potency [17] | Potency [18]

CSc1ccc(Cl)cc1
inactive: outcome [1] | outcome [2] | outcome [3] | outcome [4] | outcome [5] | Potency [6] | Potency [7] | outcome [8] | outcome [9] | Potency [10] | Potency [11] | Potency [12] | max response [13] -0.983% and -3.28% | Potency [14] | outcome [15] | outcome [16] | Potency [17] | Potency [18]

CCCCCCC=O
inactive: outcome [1] | outcome [2] | outcome [3] | outcome [4] | outcome [5] | Potency [6] | Potency [7] | outcome [8] | outcome [9] | Potency [10] | Potency [11] | Potency [12] | max response [13] 0.391% and 24.5% | Potency [14] | outcome [15] | outcome [16] | Potency [17] | Potency [18]

COc1ccc(N)c(C)c1
inactive: outcome [1] | outcome [2] | outcome [3] | outcome [4] | outcome [5] | Potency [6] | Potency [7] | outcome [8] | outcome [9] | Potency [10] | Potency [11] | Potency [12] | max response [13] 9.17% and 3.97% | Potency [14] | outcome [15] | outcome [16] | Potency [17] | Potency [18]

O=S(=O)(O)c1ccccc1
inactive: outcome [1] | outcome [2] | outcome [3] | outcome [4] | outcome [5] | outcome [19] | outcome [20] | Potency [6] | Potency [7] | outcome [8] | Potency [10] | Potency [11] | Potency [12] | max response [13] 0.0472% and -6.62% | Potency [14] | outcome [15] | outcome [16] | Potency [17] | Potency [18]

C=C(C)C(=O)OCC(C)C
inactive: outcome [1] | outcome [2] | outcome [3] | outcome [4] | outcome [5] | Potency [6] | Potency [7] | outcome [8] | outcome [9] | Potency [10] | Potency [11] | Potency [12] | max response [13] 0.908% and 6.86% | Potency [14] | outcome [15] | outcome [16] | Potency [17] | Potency [18]

Cc1ccc([N+](=O)[O-])cc1S(=O)(=O)O
inactive: outcome [1] | outcome [2] | outcome [3] | outcome [4] | outcome [5] | outcome [19] | outcome [20] | Potency [6] | Potency [7] | outcome [8] | Potency [10] | Potency [11] | Potency [12] | max response [13] 6.39% and 7.52% | Potency [14] | outcome [15] | outcome [16] | Potency [17] | Potency [18]

Reference: PubChem BioAssay (Tox21)
